# Screening results as filed in PubChem.
# TGFb inhibitor: qHTS for Inhibitors of TGF-b; HepG2 CAGA-GFP TGF-b/SMAD3 reporter, GFP fluorescence, 18 h; TGF-beta stimulated, 500 pg/mL final; Potency, µM (series often up to 46.1 µM), inactives show at the top dose activity, negative = inhibition, usual class: inhibitors; 410,000 compounds, 1.2% hits; also: potency is read from the fitted curve at half-maximal effect; % is scaled to controls: 0 for no effect and ±100 for the full control effect; nearly all actives have a fitted effect of over 65% in size
#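 Cell-based qHTS in HEPG2 carrying a CAGA-GFP Smad reporter; compounds added before 500 pg/mL final TGF-beta, 18 h incubation at 37 degrees C, GFP fluorescence quantified per cell by imaging cytometry.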
# DT40 TDP1 no CPT: qHTS for Inhibitors of human tyrosyl-DNA phosphodiesterase 1 (TDP1): qHTS in cells in absence of CPT; DT40 Tdp1-/- hTDP1 cells, no CPT, ATP luminescence, 48 h; Potency, µM (doses to about 46.2 µM), without a hit: at the top dose activity change, negative = growth inhibition, most hits filed as inhibitors; 420,000 compounds, 15% hits; AID 686978, 2013; also: potency is read from the fitted curve at half-maximal effect; % is scaled to controls: 0 for no effect and ±100 for the full control effect; nearly all actives have a fitted effect of over 55% in size
#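 Growth kinetics read by CellTiter-Glo luminescence after ≥48 hr at 37 °C. Cells: DT40 Tdp1-/- stably carrying human TDP1, 400 per well, compound exposure in the absence of CPT (DMSO vehicle).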
# DT40 TDP1 CPT: qHTS for Inhibitors of human tyrosyl-DNA phosphodiesterase 1 (TDP1): qHTS in cells in presence of CPT. 420,000 compounds, 12% hits. chicken DT40 Tdp1-/-;hTDP1 cells + 20 nM CPT, ATP luminescence, 48 h. Potency, µM (doses to about 46.2 µM), for the others: at the top dose activity change, negative = growth inhibition, usual class: inhibitors; also: potency is read from the fitted curve at half-maximal effect; % is scaled to controls: 0 for no effect and ±100 for the full control effect; nearly all actives have a fitted effect of over 55% in size
#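 Chicken DT40 Tdp1-/- cells stably complemented with human TDP1 were seeded at 400 cells/well in medium containing 20 nM camptothecin, exposed to pin-transferred compounds, and grown at 37 °C for at least 48 hr. Viability was read as ATP luminescence.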
# TDP1 block: qHTS Assay for Inhibitors of Tyrosyl-DNA Phosphodiesterase (TDP1) | Tyrosyl-DNA phosphodiesterase 1 (Homo sapiens), Q9NUW8 | recombinant TDP1, AlphaScreen DNA substrate cleavage | Potency, µM (doses to about 130 µM), inactives show at the highest dose activity change, negative = inhibition, actives largely listed as inhibitors | 350,000 compounds, 0.28% hits | AID 485290, 2010; also: potency is read from the fitted curve at half-maximal effect; % is scaled to controls: 0 for no effect and ±100 for the full control effect; nearly all actives have a fitted effect of over 40% in size
# Target sequence (Q9NUW8 whole entry, looked up): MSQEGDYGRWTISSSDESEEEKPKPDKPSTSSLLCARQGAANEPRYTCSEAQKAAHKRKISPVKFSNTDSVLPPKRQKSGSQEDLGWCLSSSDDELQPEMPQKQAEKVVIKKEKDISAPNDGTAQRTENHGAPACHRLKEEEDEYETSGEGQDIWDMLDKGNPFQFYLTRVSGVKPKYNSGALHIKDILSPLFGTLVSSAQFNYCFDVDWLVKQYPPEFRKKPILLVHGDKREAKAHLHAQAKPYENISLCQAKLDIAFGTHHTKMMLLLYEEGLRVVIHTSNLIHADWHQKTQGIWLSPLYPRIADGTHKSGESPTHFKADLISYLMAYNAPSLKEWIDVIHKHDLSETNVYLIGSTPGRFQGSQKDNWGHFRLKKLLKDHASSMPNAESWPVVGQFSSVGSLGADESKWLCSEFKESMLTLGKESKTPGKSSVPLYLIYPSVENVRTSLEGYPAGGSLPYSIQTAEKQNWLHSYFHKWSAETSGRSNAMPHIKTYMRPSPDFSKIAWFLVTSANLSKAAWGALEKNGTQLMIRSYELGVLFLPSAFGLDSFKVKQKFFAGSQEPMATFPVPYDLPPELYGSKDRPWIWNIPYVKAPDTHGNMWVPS
#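 Steps: enzyme plus compound, 15 min RT; add biotin/phosphotyrosine-FITC oligonucleotide (15 nM final), react 5 min; add donor/acceptor beads (10 ug/ml final), 10 min; read AlphaScreen. Tdp1 at 1 nM final.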
# IL1B secr inh: qHTS for Inhibitors of Inflammasome Signaling: IL-1-beta AlphaLISA Primary Screen; AID 743279, 2014; THP-1 LPS/ATP IL-1B secretion, AlphaLISA, 16 h; hits give low values; activity change, % at 57.5 µM; 360,000 compounds, 4.7% hits; in the data active = activity change below about -50%; inconclusive = mostly about -30% to -49%; also: % is scaled to controls: 0 for no effect and ±100 for the full control effect
#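 Secreted IL-1B measured by AlphaLISA bead assay after 16 h compound exposure of THP-1 cells; compounds (final up to 57.5 uM) added 1 h before LPS (250 ng/mL) and ATP (1.25 mM) stimulation; lower signal means less secretion.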
# HepG2 tox: qHTS for Inhibitors of TGF-b: Cytotox Counterscreen | HepG2 CAGA-GFP viability, ATP luminescence, 18 h | Potency, µM (top dose mostly 46.1 µM), for inactives: top-dose activity change, negative = cytotoxicity, actives largely listed as cytotoxic | 410,000 compounds, 0.76% hits | AID 588856, 2011; also: potency is read from the fitted curve at half-maximal effect
#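 HepG2 CAGA-GFP cells (1000/well, DMEM with 1% FBS) received compound, then TGF-beta at 500 pg/mL final, and were incubated 18 hours at 37 degrees C. Viability was read by CellTiter-Glo luminescence. Media-only wells were set as complete cell-killing and DMSO as no toxicity.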
# The depositor's hits bear a star; ? = inconclusive; nt = no result given; ! = not confirmed by another sample; [ ] = remark or other dose. The list is not random: actives were taken first. Their share in the collection is about 19%. Unless noted, calls follow the shape of the dose curve; as a rule, active = well fitted curve in the direction sought with a large enough effect; inconclusive = small, poorly fitted or top-dose-only effect, or another doubt; inactive = no such curve, though single readings can be large; an effect the other way counts as inactive or inconclusive.
SMILES,TGFb inhibitor,DT40 TDP1 no CPT,DT40 TDP1 CPT,TDP1 block,IL1B secr inh,HepG2 tox
Cc1ccc(Cc2nc3ccccc3nc2SCC(=O)Nc2ccc3c(c2)OCO3)cc1,-10%,?,?,3%,nt,-3%
Cc1cccc(NC(=O)c2cnn(-c3ccc(F)cc3)c2C2CCNCC2)c1C,14%,-27%,-29%,-1%,-22,-40%
CCCCOc1c(Br)cc(CNCCCN2CCOCC2)cc1OC,29%,13µM*,?,6%,-66*,-17%
CCn1c(=O)c(C(=O)CN2CCN(Cc3ccc4c(c3)OCO4)CC2)c(N)n(Cc2ccccc2)c1=O,-13%,?,?,0%,?,-28%
COc1cc2ncnc(NCc3ccco3)c2cc1OC,-9%,?,18µM*,-5%,-11,-10%
CC(=O)c1cc2c(=O)c3cc(C)ccc3oc2nc1C,0%,?,?,5%,-11,2%
COc1ccc(-c2nc(CCNC(=O)c3c(F)cccc3Cl)cs2)cc1,?,?,?,5%,nt,-38%
Cc1nc(NC(=O)c2ccccc2)sc1-c1cc(C(=O)N2CCOCC2)nn1CCO,nt,14%,12%,nt,-29,nt
O=S(=O)(c1ccc(F)c(F)c1)N1CCC2(CC1)OCCO2,-7%,6%,20%,2%,22,-1%
CC(C(=O)N1CCCCC1)N(C)CC(=O)Nc1ccc(F)c(F)c1F (centres undefined),5%,5%,-3%,nt,1,10%
COc1cccc(NC(=O)CN(C)C(=O)c2ccc(S(=O)(=O)Nc3ccccc3F)cc2)c1,-18%,-17%,-16%,8%,14,-10%
COc1ccc(-c2cc3nc(C)cc(N4CCN(C(=O)c5ccco5)CC4)n3n2)cc1,-15%,12µM*,21µM*,nt,-29,-24%
Cc1cccc(C(=O)NC(=O)Nc2ccc(-c3cc(C(F)(F)F)nn3-c3ccccc3)cc2)c1,-33%,?,-15%,0%,nt,-1%
O=C(Cc1ccc(Br)cc1)Nc1cccc(-c2cn3c(n2)SCC3)c1,-1%,?,?,6%,-76*,-20%
CCc1nnc(N/N=C/c2cc(Br)c(O)cc2O)n1N,7.9µM*,?,4.1µM*,6%,43,10µM*
CCCCN1CC(COCc2ccccc2)Oc2cccc(Oc3cc(C)c(C)c(C)c3)c2S1(=O)=O (centres undefined),?,5.2µM*,7.3µM*,nt,21,-14%
O=C1C=C(c2c(O)ccc3ccccc23)c2ccccc2C1=O,2.8µM*,1.2µM*,1.2µM*,nt,-117*,13µM*
COc1ccc(-c2cc3ccccc3n2CC(O)CN2CCCCC2)cc1 (centres undefined),-5%,-18%,-24%,nt,-27,-40%
O=C(CSc1ccccc1)NCc1ccc2c(c1)CCN2C(=O)c1ccccc1,3%,-19%,6%,8%,nt,2%
O=C(COC(=O)c1cccc([N+](=O)[O-])c1)c1ccc2c(c1)OCO2,nt,nt,nt,-8%[0.505 µM],nt,nt
O=C(COC(=O)CSc1ccc([N+](=O)[O-])cc1)NCCc1ccccc1,0%,8%,-3%,nt,-3,-5%
Cc1[nH]c2ccccc2c1C(C[N+](=O)[O-])c1cccs1 (centres undefined),-18%,?,?,7%,-96*,2%
Cc1ccc(C)c(N2CCN(C(=O)Cn3cnc4sc(C)c(S(=O)(=O)N5CCN(c6ncccn6)CC5)c4c3=O)CC2)c1,-14%,9.2µM*,18µM*,12%,nt,-8%
BrC(=C\c1ccccc1)/C=N/Nc1nc(N2CCOCC2)nc(N2CCOCC2)n1,0%,13µM*,2.3µM*,5%,-129*,-13%
C=CC(C1=CC(=O)C(OC)=CC1=O)c1ccc(OC)cc1 (centres undefined),nt,2.9µM*,3.3µM*,18%,nt,nt
SMILES,TGFb inhibitor,DT40 TDP1 no CPT,DT40 TDP1 CPT,TDP1 block,IL1B secr inh,HepG2 tox
O=C1NC(c2ccc(Cl)cc2)Nc2ccccc21 (centres undefined),-6%,-20%,6%,-1%,25,0%
COc1ccc(-c2cc3nc(-c4ccccc4)cc(N4CCC(O)CC4)n3n2)cc1,?,?,?,0%,-151*,-1%
S=C(NCc1ccccc1)Nc1ccc2ccccc2c1,?,2%,10%,5%,-76*,-16%
COc1ccc(CNCc2ccccc2)cc1COc1ccc(NC(C)=O)cc1,nt,10µM*,8.9µM*,-4%,nt,nt
COc1cc(CNc2nc3ccccc3n2C)cc(OC)c1OC,-12%,-1%,-10%,-5%,-5,-18%
COc1cc(OC)cc(C(=O)N2CCN(C(=O)COc3ccccc3)CC2)c1,0%,nt,nt,nt,nt,-6%
O=C(CSc1nc(O)c(C/C=C/c2ccccc2)c(=O)[nH]1)Nc1cccc(F)c1,-3%,-30%,4%,nt,nt,1%
CCCCN(C(=O)C1CCCO1)c1c(N)n(CC(C)C)c(=O)[nH]c1=O (centres undefined),-3%,13%,18%,-6%,22,-7%
CC1Cc2ccccc2N1C(=O)CN1CCN(S(=O)(=O)c2ccc3c(c2)OCCCO3)CC1 (centres undefined),-14%,?,-23%,nt,?,-16%
CCCC(=O)Nc1ccc(S(=O)(=O)N2CCc3ccccc32)cc1,-4%,?,?,nt,16,-18%
CCOC(=O)c1ccc(NC(=O)C2CCN(S(=O)(=O)c3ccccc3)CC2)cc1,9%,?,26µM*,nt,6,1%
O=C(NCCCn1ccnc1)c1ccc(N2CCCCCC2)c([N+](=O)[O-])c1,7%,?,18µM*,5%,-17,0%
CCN(CC)CCC(c1ccc(N(C)C)cc1)c1c(OC)cc(OC)c2ccc(=O)oc12 (centres undefined),-4%,13µM*,10µM*,nt,-2,-2%
COc1ccc(CCNC(=O)Nc2ccc3c(c2)c(=O)n(C)n3CC=C(C)C)cc1OC,-4%,?,?,nt,3,-17%
Cc1cccc(C)c1NC(=O)COC(=O)c1cccc2c1C(=O)c1ccccc1C2=O,-15%,8.2µM*,12µM*,-5%,-6,-13%
CCc1cccc(-n2c(C)nc3c(cnn3-c3ccc(Cl)cc3)c2=O)c1,?,4.1µM*,5.8µM*,-2%,nt,-27%
